Experimental data from PubChem BioAssay (NCI).
Compounds without any hit were thinned out: in the full panel of roughly 83,000, 20% have a hit.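 Percent growth is the endpoint: 0 to 100 indicates growth inhibition (40 means 60% inhibition), 0 means no net growth, and negative values indicate cell death.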 Values without a mark were called inactive. Calls of active or inactive are those of the source. How the source made its calls: active means growth percent below 10; inactive means the rest.

Legend:
Assay in all cases: NCI-60 one-dose screen, 48 h (100 = growth as untreated, 0 = no growth, -100 = all killed)
Conditions in all cases: 10 µM unless noted
SR leukemia = tested on: SR leukemia
RPMI-8226 leukemia = tested on: RPMI-8226 leukemia
OVCAR-8 ovarian = tested on: OVCAR-8 ovarian
OVCAR-5 ovarian = tested on: OVCAR-5 ovarian
OVCAR-4 ovarian = tested on: OVCAR-4 ovarian
SK-OV-3 ovarian = tested on: SK-OV-3 ovarian
IGROV1 ovarian = tested on: IGROV1 ovarian
HS 578T breast = tested on: HS 578T breast
NCI/ADR-RES ovarian = tested on: NCI/ADR-RES ovarian
OVCAR-3 ovarian = tested on: OVCAR-3 ovarian

SMILES	growth (SR leukemia)	growth (RPMI-8226 leukemia)	growth (OVCAR-8 ovarian)	growth (OVCAR-5 ovarian)	growth (OVCAR-4 ovarian)	growth (SK-OV-3 ovarian)	growth (IGROV1 ovarian)	growth (HS 578T breast)	growth (NCI/ADR-RES ovarian)	growth (OVCAR-3 ovarian)
N#Cc1nc(-c2ccccc2)oc1S(=O)(=O)N1CCOCC1	1.09% (active)	76.5%	59.8%	103%	84.2%	103%	88.5%	107%	98.7%	–
CC1Cc2c(Cl)ncnc2N(C)c2ccc(F)cc21 (stereo not given)	95.3%	98.4%	91.9%	99.9%	95.4%	89.6%	105%	64.1%	101%	106%
CCN(CC)c1ccc(/C=C/C(=O)c2ccc(Nc3nc(Nc4ccccc4)nc(Nc4ccccc4)n3)cc2)cc1	39%	-23.6% (active)	43.8%	71.3%	58.5%	77.4%	47.8%	26.2%	39.1%	46.5%
N#Cc1cccc(-c2c(-c3ccc4ccccc4c3)oc3ccccc3c2=O)c1	9.67% (active)	46.2%	62.4%	53.3%	68.1%	51%	36.5%	69%	27.2%	40.2%
COc1cc(CNC(=O)CCCC/C=C/C(C)C)ccc1OCc1nnc(Nc2ccc([N+](=O)[O-])cc2)o1	64.2%	52.3%	25%	101%	11.3%	11.8%	53.5%	63.2%	79.6%	77.3%
CC(C)CCNC(=O)Cn1cccc(NC(=O)OCc2ccccc2)c1=O	107%	92.6%	104%	127%	98.7%	101%	112%	103%	93.9%	107%
N=C(N)c1ccc(-c2ccc(-c3ccc(Cl)cc3)s2)nc1	1.7% (active)	-24.6% (active)	-31% (active)	-28% (active)	18.1%	86.7%	-79.2% (active)	67.5%	67.4%	-93% (active)
Cc1cc2c(O)c(-c3cccc(Cl)c3)c3sc(=O)oc3c2cc1C	18.6%	12.1%	41.9%	106%	13.4%	59.4%	41%	48.2%	56.3%	18.6%
N=C(N)c1ccc(-c2ccc(-c3cc(Cl)cc(Cl)c3)o2)o1	-50% (active)	-33.6% (active)	-41.7% (active)	-72.2% (active)	-76.3% (active)	-59% (active)	-52.5% (active)	64.8%	-38.5% (active)	–
C=CC(=O)NCc1ccc(Nc2nccc(-c3ccc(N4CCCC4)c(C#N)c3)n2)cc1	5.13% (active)	46.7%	30.8%	75.3%	16.2%	29.6%	25.2%	25.4%	34.4%	33.4%
O=c1oc2c(cnc3ccccc32)cc1-c1ccsc1	95%	96.6%	94.6%	114%	88.4%	104%	103%	94.9%	109%	108%
C1=CN2CC(c3ccccc3)=NNC2c2ccccc21 (stereo not given)	97%	69.8%	92%	106%	83%	92.2%	22.8%	86.7%	80.6%	81.5%
C#Cc1ccc(NC(=O)c2ccc(/C=C/C(=O)c3nccn3C)cc2)cc1	-18.8% (active)	-25.9% (active)	5.61% (active)	-61.6% (active)	9.83% (active)	18.7%	-37.3% (active)	33.1%	-7.85% (active)	-86% (active)
O=C(CI)NC1Oc2ccccc2-c2oc(=O)c(-c3ccccc3)cc21 (stereo not given)	-33.5% (active)	-49.4% (active)	-27.9% (active)	12.8%	-40.3% (active)	103%	-59% (active)	44.3%	36.7%	–
Cc1ccc(Sc2oc(-c3ccc(C)cc3)nc2[P+](c2ccccc2)(c2ccccc2)c2ccccc2)cc1	-18.8% (active)	-37.6% (active)	5.45% (active)	7.79% (active)	-3.08% (active)	-3.38% (active)	-74.4% (active)	-8.27% (active)	1.73% (active)	–
COc1ccc(Cc2cc(-c3ccccc3)nn(Cc3ccccc3)c2=O)cc1OC	40.2%	15.2%	32.3%	68.3%	32.5%	74.1%	47%	66.6%	30.2%	47.6%
CC(=O)Cc1nsc(NC(=O)c2cc(-c3cc(Cl)cc(Cl)c3)oc2C)n1	98.3%	93.5%	97.8%	104%	104%	99.2%	102%	102%	103%	–
CCN1C(=O)N(CC)C2C1NN=c1s/c(=C\c3cccc([N+](=O)[O-])c3)c(=O)n12 (stereo not given)	12.7%	22.8%	6.8% (active)	33%	51.1%	38.3%	22.6%	17.6%	9.2% (active)	1.4% (active)
C=C(C)[C@@H]1CC[C@]2(C(=O)NCCNCCN)CC[C@]3(C)[C@H](CC[C@@H]4[C@@]5(C)C/C(=C/c6ccncc6)C(=O)C(C)(C)[C@@H]5CC[C@]43C)[C@@H]12	95.4%	90.5%	101%	103%	89.9%	109%	87.6%	86.7%	101%	–
CCOC(=O)c1cn2ncnc(Oc3ccc(NC(=O)NC4CCCCC4)c(Cl)c3)c2c1C	73.8%	90.9%	74%	93.5%	-0.664% (active)	108%	81.4%	36.1%	59%	–
COC(=O)c1cc(-c2ccccc2)[nH]c1N/N=C/c1c(Cl)cccc1Cl	-9.18% (active)	-12.7% (active)	15.4%	21.9%	64.5%	24.4%	-44.5% (active)	-30.4% (active)	-16.2% (active)	-76.7% (active)
CC(C)CCC[C@@H](C)[C@H]1CC[C@H]2[C@@H]3CC=C4C[C@@H](C(C(=O)O)C(=O)O)CC[C@]4(C)[C@H]3CC[C@]12C	-39.7% (active)	-26.9% (active)	-19.8% (active)	45.2%	0.439% (active)	-5.5% (active)	-35.5% (active)	-12.7% (active)	-1.29% (active)	–
C=C(C)[C@@H]1CC[C@]2(C(=O)O)CC[C@]3(C)[C@H](CC[C@@H]4[C@@]5(C)C[C@@H](Cc6cn(CCO[C@@H]7O[C@H](COC(C)=O)[C@H](OC(C)=O)[C@H](OC(C)=O)[C@H]7OC(C)=O)nn6)[C@H](O)C(C)(C)[C@@H]5CC[C@]43C)[C@@H]12	48.2%	38.3%	77.8%	97.3%	72.8%	80.8%	59.3%	51.9%	91.8%	–
Cc1cc2c([nH]1)CSc1cc(S(=O)(=O)c3ccccc3)c(=O)[nH]c1-2	12.8% [100 µM]	21.3% [100 µM]	24.3% [100 µM]	69.9% [100 µM]	43.1% [100 µM]	22% [100 µM]	42.6% [100 µM]	47.5% [100 µM]	15.7% [100 µM]	-15.6% [100 µM] (active)
CCCCC(=O)Nc1ncc(Cc2ccc(Cl)cc2)s1	33.5%	86.2%	84.9%	73.9%	80%	79.1%	66.5%	72.9%	48.4%	68.3%
CCOC(=O)Cn1c(O)c(N=Nc2ccc(S(N)(=O)=O)cc2)c2cc(Br)ccc21	75.3%	79.5%	56.5%	85.9%	31.2%	81.9%	73%	89.7%	89.7%	–
CCCCCCCCn1ccc2cc(NC(=O)Cn3cc(CN4CCCCC4)nn3)ccc21	5.39% (active)	-59.2% (active)	42%	73.7%	59.1%	67.5%	45.5%	41.5%	72.7%	26%
